Test results taken from the supplement of paper PMC6555819.

Legend:
Test in all cases: PBM binding z-score (relative to random genomic background probes); higher = stronger binding; sequences stand for … in GC…GCGATTGACAGCGTAGAATGAAGG
[1] = test system: PPARg:RXRa DBDmut IVT, anti-RXR (DBD mutation: RXRa K156A/R161A, NR concentration 270 nM, RXRa partner concentration 90 nM)
In short: (§1)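 Scanned fluorescence from custom Agilent 4×180K protein-binding microarrays was regression-normalized. Binding z-scores use random background probes as reference. Ligand-free nuclear receptor dimers were incubated on the arrays for 1 h and detected with antibodies against each partner (one per run).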

[2] = test system: PPARg:RXRa IVT, anti-PPARg (NR concentration 270 nM, RXRa partner concentration 90 nM)
In short: as §1

[3] = test system: PPARg DBDmut:RXRa IVT, anti-PPARg (DBD mutation: PPARg1 K132A/R137A, NR concentration 270 nM, RXRa partner concentration 90 nM)
In short: as §1

[4] = test system: PPARg DBDmut IVT, anti-PPARg (DBD mutation: PPARg1 K132A/R137A, NR concentration 270 nM)
In short: as §1

[5] = test system: PPARg homodimer (NR concentration 180 nM)
In short: as §1

[6] = test system: PXR:RXRa (NR concentration 270 nM, RXRa partner concentration 90 nM)
In short: as §1

[7] = test system: PXR homodimer (NR concentration 270 nM)
In short: as §1

[8] = test system: RARa:RXR (NR concentration 270 nM, RXRa partner concentration 90 nM)
In short: as §1

[9] = test system: RARa homodimer (NR concentration 270 nM)
In short: as §1

[10] = test system: RARb:RXRa (NR concentration 270 nM, RXRa partner concentration 90 nM)
In short: as §1

[11] = test system: RARb homodimer (NR concentration 270 nM)
In short: as §1

[12] = test system: RARg:RXRa (NR concentration 270 nM, RXRa partner concentration 90 nM)
In short: as §1

[13] = test system: RARg homodimer (NR concentration 270 nM)
In short: as §1

[14] = test system: RXRa DBDmut IVT, anti-RXR (DBD mutation: RXRa K156A/R161A, NR concentration 90 nM)
In short: as §1

[15] = test system: RXRa homodimer (NR concentration 180 nM)
In short: as §1

[16] = test system: THRa:RXRa (NR concentration 90 nM, RXRa partner concentration 90 nM)
In short: as §1

[17] = test system: THRa homodimer (NR concentration 90 nM)
In short: as §1

[18] = test system: VDR:RXRa (NR concentration 270 nM, RXRa partner concentration 90 nM)
In short: as §1

[19] = test system: VDR homodimer (NR concentration 270 nM)
In short: as §1

Sequence | PBM binding z-score [1] | PBM binding z-score [2] | PBM binding z-score [3] | PBM binding z-score [4] | PBM binding z-score [5] | PBM binding z-score [6] | PBM binding z-score [7] | PBM binding z-score [8] | PBM binding z-score [9] | PBM binding z-score [10] | PBM binding z-score [11] | PBM binding z-score [12] | PBM binding z-score [13] | PBM binding z-score [14] | PBM binding z-score [15] | PBM binding z-score [16] | PBM binding z-score [17] | PBM binding z-score [18] | PBM binding z-score [19]
ATACCAAGGCGATCGTGAGGTCGTTGATACTAAC | -0.138 | -0.0368 | -0.877 | -0.313 | -0.138 | 1.3 | 0.728 | 1.12 | 0.128 | 0.341 | 0.905 | 0.636 | 0.0519 | 0.303 | 0.794 | 2.26 | 1.5 | 1.51 | 1.85
CCTCGGAGGACAACAGGAGGTCAGACCTGCCAGA | 0.294 | 0.546 | -0.564 | -0.997 | 1.43 | 2.11 | 0.241 | 2.19 | 0.183 | 2.89 | 3.55 | 3.39 | 3.43 | 0.289 | 1.93 | 2.83 | 1.02 | 1.95 | 1.25
CCTTATGGGTCACTGACAGGTTATAGCATTTGGA | 5.9 | 6.16 | 0.901 | 0.187 | 2.16 | 2.86 | 0.162 | 3.89 | 0.956 | 3.8 | 3.37 | 5.28 | 3.89 | 1.05 | 4.43 | 2.59 | 0.464 | 2.89 | 0.502
TCTAGCAGGCCAGAGGGTCACTTAAGAGGTACGG | 0.598 | 0.688 | -0.762 | -0.435 | 0.442 | 1.35 | -0.462 | 2.27 | -0.441 | 2.19 | 2.71 | 2.39 | 2.2 | 0.154 | 2.36 | 1.53 | -0.266 | 1.26 | 0.361
TATACAGGTTCAAAGGCCAGAGTACGAATGTCGA | 0.255 | 1.44 | 0.672 | 0.97 | 1.53 | 2.53 | 1.35 | 2.91 | 1.41 | 2.2 | 1.82 | 2.45 | 1.79 | 4.01 | 3.63 | 1.25 | -0.0522 | 3.76 | 4.75
ATATGTAGGTTATCGGGTCAATCAGTTTGCGCAT | 7.94 | 7.57 | 3.15 | 2.14 | 2.33 | 3.64 | 3.23 | 4.04 | 1.3 | 2.86 | 3.02 | 3.59 | 2.68 | 1.45 | 3.75 | 3.3 | 2.53 | 5.29 | 2.85
AGAATGATGTTACCAAAGATCAGGGAAACGCTTG | -0.0632 | 0.0152 | 0.508 | 0.116 | -0.153 | -0.39 | -0.411 | 0.018 | 0.147 | -0.129 | -0.737 | 0.0194 | 0.432 | -0.312 | 0.387 | -0.115 | -0.58 | -0.205 | -0.437
TAGCCTAGGGCATGGGCCAGTATACCACGCGAAC | -0.924 | 0.59 | -0.344 | -0.519 | -0.284 | -0.477 | -0.557 | 0.0195 | -0.519 | 1.33 | 0.79 | 0.484 | 0.834 | -1.24 | 0.135 | -0.0791 | 0.0268 | -0.452 | -0.21
